For 1 sequence, binding signal results are on record in paper PMC7862700, “An all-to-all approach to the identification of sequence-specific readers for epigenetic DNA modifications on cytosine”.

Experiment in all cases: DAPPL (digital affinity profiling via proximity ligation, sequencing); 10 mM Tris-HCl pH 7.5, 50 mM NaCl, 1 mM DTT, 4% glycerol, room temperature, 30 min; GST-TFs on glutathione beads, 16-mer random dsDNA library, 0.1% formaldehyde crosslink after washing; high values mean tight binding
One experiment deals with T1, FEV (Homo sapiens, UniProt Q99581 1-238).
T1 sequence: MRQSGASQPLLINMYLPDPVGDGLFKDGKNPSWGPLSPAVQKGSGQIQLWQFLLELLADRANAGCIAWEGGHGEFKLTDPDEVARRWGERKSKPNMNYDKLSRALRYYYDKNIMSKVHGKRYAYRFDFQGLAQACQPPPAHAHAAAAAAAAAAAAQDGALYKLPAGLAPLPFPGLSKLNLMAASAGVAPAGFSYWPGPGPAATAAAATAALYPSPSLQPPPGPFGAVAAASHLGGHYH
The conditions noted are these: protein: recombinant; tags: N-terminal GST; dsDNA, one strand shown. The procedure, abridged: (§1)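 After expression in yeast as GST fusions, human transcription factors were bound to glutathione beads, DNA-barcoded and mixed with a tag-only sample. The pools were incubated with 200 nmole of a 16-mer random double-stranded DNA library in Tris/NaCl/DTT/glycerol buffer (30 min, room temperature), washed and crosslinked with 0.1% formaldehyde. Proximity ligation with BsaI/T4 ligase ran for 1 h at 37 °C, before PCR amplification and sequencing on an Illumina NextSeq500. Binding signal is a hexamer's read frequency for a factor divided by its frequency for the tag-only sample.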

In the next experiment the target is ETV5 (Homo sapiens, UniProt P41161 1-510). The note with it: protein: recombinant; tags: N-terminal GST; dsDNA, one strand shown. The procedure, abridged: as §1
For a further experiment, the target named is HSF1 (Homo sapiens, UniProt Q00613 1-529). The note with it: protein: recombinant; tags: N-terminal GST; chain copies: 3; dsDNA, one strand shown. The procedure, abridged: as §1
A further experiment has as its target T2, SPIC (Homo sapiens, UniProt Q8N5J4 1-248).
T2 sequence: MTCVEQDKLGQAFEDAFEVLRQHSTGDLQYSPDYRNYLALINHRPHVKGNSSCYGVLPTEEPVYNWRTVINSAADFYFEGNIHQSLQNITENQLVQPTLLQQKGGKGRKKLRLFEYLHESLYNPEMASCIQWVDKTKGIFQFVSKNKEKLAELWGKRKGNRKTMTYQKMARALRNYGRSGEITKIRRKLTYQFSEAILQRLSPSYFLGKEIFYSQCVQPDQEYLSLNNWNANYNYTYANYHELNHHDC
The conditions noted are these: protein: recombinant; tags: N-terminal GST; dsDNA, one strand shown. In outline: as §1

Another experiment deals with ELF4 (Homo sapiens, UniProt Q99607 1-663). The conditions noted are these: protein: recombinant; tags: N-terminal GST; dsDNA, one strand shown. In outline:
as §1

For another experiment, the target named is T3, ELK4 (Homo sapiens, UniProt P28324-2 1-405).
T3 sequence: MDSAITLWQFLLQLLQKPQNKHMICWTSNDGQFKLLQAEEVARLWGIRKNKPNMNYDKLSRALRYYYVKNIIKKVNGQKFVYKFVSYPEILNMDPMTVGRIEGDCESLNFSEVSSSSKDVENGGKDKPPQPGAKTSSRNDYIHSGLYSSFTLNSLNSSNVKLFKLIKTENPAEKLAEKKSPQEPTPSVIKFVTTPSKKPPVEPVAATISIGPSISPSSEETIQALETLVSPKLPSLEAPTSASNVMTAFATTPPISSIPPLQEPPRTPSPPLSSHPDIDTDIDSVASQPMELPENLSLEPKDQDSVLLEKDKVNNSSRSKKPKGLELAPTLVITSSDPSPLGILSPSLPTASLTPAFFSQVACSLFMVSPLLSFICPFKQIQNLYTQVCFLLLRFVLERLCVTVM
The note with it: protein: recombinant; tags: N-terminal GST; dsDNA, one strand shown. In outline: as §1

The target in a further experiment is T4, ETV2 (Homo sapiens, UniProt O00321 1-342).
T4 sequence: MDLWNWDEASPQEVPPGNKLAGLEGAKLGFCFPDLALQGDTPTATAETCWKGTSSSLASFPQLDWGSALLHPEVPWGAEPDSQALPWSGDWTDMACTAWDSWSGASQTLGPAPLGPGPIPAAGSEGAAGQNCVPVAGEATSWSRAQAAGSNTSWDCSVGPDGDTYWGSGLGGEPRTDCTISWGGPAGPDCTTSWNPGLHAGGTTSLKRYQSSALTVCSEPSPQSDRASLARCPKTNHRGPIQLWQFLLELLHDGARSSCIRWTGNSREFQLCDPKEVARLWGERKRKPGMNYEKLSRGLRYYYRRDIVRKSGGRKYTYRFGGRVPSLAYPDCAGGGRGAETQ
The note with it: protein: recombinant; tags: N-terminal GST; dsDNA, one strand shown. In outline: as §1

The target in another experiment is T5, ELF3 (Homo sapiens, UniProt P78545 1-371).
T5 sequence: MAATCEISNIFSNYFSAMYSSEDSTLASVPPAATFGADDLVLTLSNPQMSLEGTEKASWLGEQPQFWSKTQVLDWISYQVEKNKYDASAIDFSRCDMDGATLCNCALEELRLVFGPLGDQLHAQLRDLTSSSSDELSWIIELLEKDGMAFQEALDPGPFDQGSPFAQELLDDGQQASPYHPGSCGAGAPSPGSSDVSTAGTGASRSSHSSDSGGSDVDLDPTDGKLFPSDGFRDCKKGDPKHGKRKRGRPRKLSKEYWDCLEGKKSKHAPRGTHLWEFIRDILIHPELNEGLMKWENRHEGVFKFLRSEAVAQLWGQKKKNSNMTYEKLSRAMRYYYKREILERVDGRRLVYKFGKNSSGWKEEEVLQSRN
The note with it: protein: recombinant; tags: N-terminal GST; dsDNA, one strand shown. In outline: as §1

Another experiment addresses CRX (Homo sapiens, UniProt O43186 1-299). The note with it: protein: recombinant; tags: N-terminal GST; dsDNA, one strand shown. In outline: as §1
A further experiment has as its target ETV1 (Homo sapiens, UniProt P50549 1-477). The note with it: protein: recombinant; tags: N-terminal GST; dsDNA, one strand shown. The procedure, abridged:
as §1

The target in another experiment is T6, ERF (Homo sapiens, UniProt P50548 1-548).
T6 sequence: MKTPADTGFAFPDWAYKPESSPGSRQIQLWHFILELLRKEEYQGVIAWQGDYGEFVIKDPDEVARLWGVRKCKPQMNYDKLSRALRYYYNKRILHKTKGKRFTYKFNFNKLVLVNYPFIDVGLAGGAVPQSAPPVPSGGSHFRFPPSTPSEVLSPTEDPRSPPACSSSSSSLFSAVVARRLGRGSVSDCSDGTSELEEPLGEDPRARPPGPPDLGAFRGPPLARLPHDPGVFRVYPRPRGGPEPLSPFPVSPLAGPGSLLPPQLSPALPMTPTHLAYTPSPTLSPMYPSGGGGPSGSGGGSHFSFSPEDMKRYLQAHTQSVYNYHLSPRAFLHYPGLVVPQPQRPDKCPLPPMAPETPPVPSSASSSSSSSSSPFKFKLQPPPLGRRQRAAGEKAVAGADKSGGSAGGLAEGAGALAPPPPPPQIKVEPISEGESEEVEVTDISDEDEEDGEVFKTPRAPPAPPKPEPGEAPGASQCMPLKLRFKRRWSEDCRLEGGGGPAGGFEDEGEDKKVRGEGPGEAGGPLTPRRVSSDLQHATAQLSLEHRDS
The conditions noted are these: protein: recombinant; tags: N-terminal GST; dsDNA, one strand shown. The procedure, abridged:
as §1

The target of the next experiment is T7, ETV3L (Homo sapiens, UniProt Q6ZN32 1-361).
T7 sequence: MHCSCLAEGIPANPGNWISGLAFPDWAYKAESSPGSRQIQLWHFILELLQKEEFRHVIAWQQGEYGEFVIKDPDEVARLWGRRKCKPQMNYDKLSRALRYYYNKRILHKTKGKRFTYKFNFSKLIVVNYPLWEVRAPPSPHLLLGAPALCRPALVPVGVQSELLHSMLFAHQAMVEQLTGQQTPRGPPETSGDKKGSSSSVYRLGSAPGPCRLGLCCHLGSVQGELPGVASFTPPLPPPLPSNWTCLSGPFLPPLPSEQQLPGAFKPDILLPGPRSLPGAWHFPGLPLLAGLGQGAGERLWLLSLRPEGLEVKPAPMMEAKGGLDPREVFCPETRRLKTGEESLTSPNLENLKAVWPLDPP
The conditions noted are these: protein: recombinant; tags: N-terminal GST; dsDNA, one strand shown. In outline:
as §1

For the next experiment, the target named is T8, ETS2 (Homo sapiens, UniProt P15036 1-469).
T8 sequence: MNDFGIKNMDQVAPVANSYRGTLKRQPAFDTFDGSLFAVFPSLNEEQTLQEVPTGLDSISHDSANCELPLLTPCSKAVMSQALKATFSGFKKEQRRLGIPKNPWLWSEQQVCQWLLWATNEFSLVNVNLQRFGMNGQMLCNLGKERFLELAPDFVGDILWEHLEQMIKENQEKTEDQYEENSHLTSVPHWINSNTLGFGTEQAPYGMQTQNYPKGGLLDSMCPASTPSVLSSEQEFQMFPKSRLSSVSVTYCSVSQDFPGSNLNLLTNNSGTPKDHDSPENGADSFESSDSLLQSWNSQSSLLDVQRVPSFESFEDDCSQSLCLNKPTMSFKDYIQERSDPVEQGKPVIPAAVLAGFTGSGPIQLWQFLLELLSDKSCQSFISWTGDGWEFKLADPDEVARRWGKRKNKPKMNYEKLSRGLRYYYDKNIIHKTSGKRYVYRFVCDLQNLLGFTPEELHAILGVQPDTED
The conditions noted are these: protein: recombinant; tags: N-terminal GST; dsDNA, one strand shown. In outline: as §1

Another experiment has as its target T9, SPDEF (Homo sapiens, UniProt O95238 1-335).
T9 sequence: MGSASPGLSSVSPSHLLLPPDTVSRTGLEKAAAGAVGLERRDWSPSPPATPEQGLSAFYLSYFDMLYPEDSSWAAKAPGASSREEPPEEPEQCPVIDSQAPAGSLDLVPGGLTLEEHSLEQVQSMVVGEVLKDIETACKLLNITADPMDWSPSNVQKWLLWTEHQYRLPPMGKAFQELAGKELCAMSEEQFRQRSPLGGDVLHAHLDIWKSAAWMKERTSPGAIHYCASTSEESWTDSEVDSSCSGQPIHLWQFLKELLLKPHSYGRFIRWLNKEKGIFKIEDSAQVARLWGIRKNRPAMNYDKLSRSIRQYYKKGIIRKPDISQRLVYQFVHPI
The conditions noted are these: protein: recombinant; tags: N-terminal GST; dsDNA, one strand shown. In outline: as §1

Another experiment addresses T10, ETV7 (Homo sapiens, UniProt Q9Y603 1-341).
T10 sequence: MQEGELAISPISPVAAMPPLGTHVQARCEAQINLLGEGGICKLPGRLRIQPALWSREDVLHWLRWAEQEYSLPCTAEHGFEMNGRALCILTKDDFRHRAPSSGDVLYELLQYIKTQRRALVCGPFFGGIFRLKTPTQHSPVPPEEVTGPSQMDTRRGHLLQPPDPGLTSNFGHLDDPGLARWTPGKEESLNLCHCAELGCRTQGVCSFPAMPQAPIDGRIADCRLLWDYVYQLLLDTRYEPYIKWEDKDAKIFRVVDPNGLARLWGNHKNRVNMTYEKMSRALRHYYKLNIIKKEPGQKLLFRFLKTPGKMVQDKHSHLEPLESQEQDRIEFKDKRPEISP
The note with it: protein: recombinant; tags: N-terminal GST; dsDNA, one strand shown. The procedure, abridged: as §1

The target of a further experiment is T11, ELF5 (Homo sapiens, UniProt Q9UKW6-2 1-255).
T11 sequence: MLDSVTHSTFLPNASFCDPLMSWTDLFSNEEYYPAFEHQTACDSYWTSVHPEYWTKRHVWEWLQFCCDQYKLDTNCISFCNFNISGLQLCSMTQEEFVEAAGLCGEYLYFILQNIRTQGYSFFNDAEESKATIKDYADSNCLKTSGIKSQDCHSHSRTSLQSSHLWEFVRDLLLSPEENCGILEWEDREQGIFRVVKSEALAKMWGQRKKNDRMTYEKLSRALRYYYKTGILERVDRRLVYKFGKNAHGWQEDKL
The conditions noted are these: protein: recombinant; tags: N-terminal GST; dsDNA, one strand shown. In outline:
as §1

In another experiment the target is T12, ETV3 (Homo sapiens, UniProt P41162-2 1-143).
T12 sequence: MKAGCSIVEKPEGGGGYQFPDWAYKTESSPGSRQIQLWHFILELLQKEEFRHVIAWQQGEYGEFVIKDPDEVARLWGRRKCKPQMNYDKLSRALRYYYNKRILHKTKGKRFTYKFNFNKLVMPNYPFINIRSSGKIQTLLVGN
The note with it: protein: recombinant; tags: N-terminal GST; dsDNA, one strand shown. In outline:
as §1

In another experiment the target is ETV6 (Homo sapiens, UniProt P41212 1-452). The note with it: protein: recombinant; tags: N-terminal GST; dsDNA, one strand shown. In outline: as §1
ETV6, sequence (P41212 whole entry): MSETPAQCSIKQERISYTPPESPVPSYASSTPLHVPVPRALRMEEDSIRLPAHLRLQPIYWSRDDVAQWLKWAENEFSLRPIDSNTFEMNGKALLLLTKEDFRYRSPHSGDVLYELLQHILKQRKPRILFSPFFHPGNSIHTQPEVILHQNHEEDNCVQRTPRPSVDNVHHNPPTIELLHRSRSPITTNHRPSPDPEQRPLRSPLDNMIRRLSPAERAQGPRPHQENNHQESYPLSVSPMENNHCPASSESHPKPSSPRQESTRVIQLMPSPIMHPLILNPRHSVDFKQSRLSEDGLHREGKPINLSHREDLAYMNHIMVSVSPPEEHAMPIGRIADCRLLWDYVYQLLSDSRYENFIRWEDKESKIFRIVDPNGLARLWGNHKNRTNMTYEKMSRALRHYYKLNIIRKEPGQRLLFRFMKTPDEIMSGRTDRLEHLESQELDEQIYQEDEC

ELF4, sequence (Q99607 whole entry): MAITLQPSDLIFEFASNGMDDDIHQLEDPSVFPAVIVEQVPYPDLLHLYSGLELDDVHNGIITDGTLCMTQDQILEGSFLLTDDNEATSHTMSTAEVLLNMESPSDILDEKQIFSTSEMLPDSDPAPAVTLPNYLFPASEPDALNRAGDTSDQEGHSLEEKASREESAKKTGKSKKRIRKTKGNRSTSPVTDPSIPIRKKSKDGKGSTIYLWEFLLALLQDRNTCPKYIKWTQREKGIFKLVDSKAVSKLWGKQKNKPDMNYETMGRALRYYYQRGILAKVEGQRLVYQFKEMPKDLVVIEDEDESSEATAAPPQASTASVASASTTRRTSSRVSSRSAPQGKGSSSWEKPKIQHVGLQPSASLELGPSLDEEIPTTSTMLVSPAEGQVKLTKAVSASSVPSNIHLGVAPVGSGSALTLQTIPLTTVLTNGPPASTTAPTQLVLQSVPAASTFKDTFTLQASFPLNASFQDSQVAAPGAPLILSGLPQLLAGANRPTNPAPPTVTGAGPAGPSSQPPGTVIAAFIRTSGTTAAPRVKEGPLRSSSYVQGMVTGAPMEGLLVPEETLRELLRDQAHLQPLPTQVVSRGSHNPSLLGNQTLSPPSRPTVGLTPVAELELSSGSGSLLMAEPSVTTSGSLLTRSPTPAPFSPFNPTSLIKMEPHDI
ETV1, sequence (P50549 whole entry): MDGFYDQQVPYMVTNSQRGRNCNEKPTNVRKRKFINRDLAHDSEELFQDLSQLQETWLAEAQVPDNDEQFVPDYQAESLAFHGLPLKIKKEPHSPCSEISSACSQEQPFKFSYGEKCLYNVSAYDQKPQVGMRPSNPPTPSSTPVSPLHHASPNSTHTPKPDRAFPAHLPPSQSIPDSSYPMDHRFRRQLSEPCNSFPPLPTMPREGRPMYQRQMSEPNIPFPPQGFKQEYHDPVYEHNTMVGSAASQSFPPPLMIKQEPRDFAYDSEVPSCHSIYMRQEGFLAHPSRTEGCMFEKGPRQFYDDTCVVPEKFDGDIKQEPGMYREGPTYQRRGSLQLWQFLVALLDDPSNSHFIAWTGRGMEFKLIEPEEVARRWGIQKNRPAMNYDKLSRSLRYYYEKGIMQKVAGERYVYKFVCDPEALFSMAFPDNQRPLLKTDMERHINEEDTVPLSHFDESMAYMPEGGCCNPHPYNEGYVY
ETV5, sequence (P41161 whole entry): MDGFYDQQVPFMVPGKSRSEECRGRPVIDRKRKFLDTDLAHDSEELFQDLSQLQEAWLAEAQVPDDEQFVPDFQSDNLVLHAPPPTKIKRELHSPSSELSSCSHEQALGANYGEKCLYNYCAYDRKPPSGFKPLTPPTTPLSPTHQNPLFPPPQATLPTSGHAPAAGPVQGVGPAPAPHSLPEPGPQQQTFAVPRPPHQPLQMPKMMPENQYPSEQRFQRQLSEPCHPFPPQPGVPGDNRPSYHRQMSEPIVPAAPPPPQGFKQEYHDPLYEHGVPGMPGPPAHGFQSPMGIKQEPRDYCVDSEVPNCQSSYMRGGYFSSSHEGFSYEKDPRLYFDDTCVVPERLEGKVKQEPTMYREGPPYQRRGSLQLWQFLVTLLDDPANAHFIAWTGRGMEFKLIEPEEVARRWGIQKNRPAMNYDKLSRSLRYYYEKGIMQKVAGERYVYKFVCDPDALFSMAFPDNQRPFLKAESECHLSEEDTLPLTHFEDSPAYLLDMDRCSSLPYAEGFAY
CRX, sequence (O43186 whole entry): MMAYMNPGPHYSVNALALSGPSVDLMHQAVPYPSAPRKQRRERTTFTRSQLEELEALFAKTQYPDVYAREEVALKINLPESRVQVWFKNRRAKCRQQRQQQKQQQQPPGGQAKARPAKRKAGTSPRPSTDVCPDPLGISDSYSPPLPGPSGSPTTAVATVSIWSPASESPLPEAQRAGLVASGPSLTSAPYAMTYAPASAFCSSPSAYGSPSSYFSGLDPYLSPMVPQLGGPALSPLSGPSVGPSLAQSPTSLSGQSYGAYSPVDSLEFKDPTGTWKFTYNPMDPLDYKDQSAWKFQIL
HSF1, sequence (Q00613 whole entry): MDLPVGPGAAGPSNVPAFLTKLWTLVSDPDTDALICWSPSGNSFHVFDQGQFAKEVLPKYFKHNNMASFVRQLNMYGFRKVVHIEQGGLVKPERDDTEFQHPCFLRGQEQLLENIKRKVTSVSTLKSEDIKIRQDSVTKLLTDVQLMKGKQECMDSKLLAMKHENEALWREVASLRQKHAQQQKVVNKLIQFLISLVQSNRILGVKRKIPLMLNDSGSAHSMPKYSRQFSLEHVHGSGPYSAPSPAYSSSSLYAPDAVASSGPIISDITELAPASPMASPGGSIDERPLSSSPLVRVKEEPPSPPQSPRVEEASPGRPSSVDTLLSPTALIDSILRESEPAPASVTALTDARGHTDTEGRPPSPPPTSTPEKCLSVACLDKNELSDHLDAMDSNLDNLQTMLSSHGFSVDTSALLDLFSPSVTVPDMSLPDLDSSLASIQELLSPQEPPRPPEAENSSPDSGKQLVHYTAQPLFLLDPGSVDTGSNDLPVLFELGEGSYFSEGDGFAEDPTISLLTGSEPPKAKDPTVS

Turning to AACAAC, the binding signal was 1.26 fold enrichment (6-mer frequency, TF over GST control) with FEV; 1.24 fold enrichment (6-mer frequency, TF over GST control) with ETV5; 1.14 fold enrichment (6-mer frequency, TF over GST control) with HSF1; 1.2 fold enrichment (6-mer frequency, TF over GST control) with SPIC; 1.26 fold enrichment (6-mer frequency, TF over GST control) in the experiment with ELF4; 1.27 fold enrichment (6-mer frequency, TF over GST control) with ELK4. Besides, the binding signal was 1.34 fold enrichment (6-mer frequency, TF over GST control) in the experiment with ETV2; 1.31 fold enrichment (6-mer frequency, TF over GST control) with ELF3; 1.04 fold enrichment (6-mer frequency, TF over GST control) with CRX; 1.23 fold enrichment (6-mer frequency, TF over GST control) in the experiment with ETV1; 1.35 fold enrichment (6-mer frequency, TF over GST control) with ERF; 1.25 fold enrichment (6-mer frequency, TF over GST control) in the experiment with ETV3L. Moreover, the binding signal with ETS2 was 1.33 fold enrichment (6-mer frequency, TF over GST control); in the experiment with SPDEF it was 1.27 fold enrichment (6-mer frequency, TF over GST control); with ETV7 it was 1.3 fold enrichment (6-mer frequency, TF over GST control); with ELF5 it was 1.28 fold enrichment (6-mer frequency, TF over GST control); in the experiment with ETV3, 1.37 fold enrichment (6-mer frequency, TF over GST control); with ETV6, 1.35 fold enrichment (6-mer frequency, TF over GST control).
